RAM network inh = yeast RAM network inhibition. AID 868. S. cerevisiae dse1pr::URA3 reporter, 5-FOA growth OD615, 2 d; analog-sensitive cbk1-as2 kinase mutant strain. inhibition, % at 50 µM. actives 1.8% (n = 190,000);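 active = inhibition above a set limit, 3 SD over mean compound inhibition, cut at about 8.4% in these data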;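 note: inhibition rescues growth on 5-FOA so higher OD means more RAM inhibition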
CHOP inh = inhibitors of CHOP induction in ER stress response; CHO-K1 CHOP-promoter luciferase, tunicamycin-induced, 15-18 h; inhibition, % at 10 µM; actives 3.8% (n = 220,000); AID 2732;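 active = compounds that reduced the stress-induced luciferase reporter signal by more than about 70% of percent inhibition, limit read from the data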
WT yeast gro inh = growth inhibition of WT yeast, mitochondrial fusion screen | mitochondrial fusion phenotypic screen, WT strain | inhibition, % at 10 µM | actives 2.1% (n = 190,000) | AID 1362; in the data active = inhibition above about 58%; tested in S. cerevisiae
Lmaj promast = Leishmania major promastigote growth inhibition; AID 1063; actives 9% (n = 200,000); inhibition, % at 10 µM; Leishmania major promastigotes, resazurin fluorescence viability; in the data active = inhibition above about 50%;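 note: promastigotes grown with compound for 44 hours at 28 °C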
CHOP confirm = confirmation of CHOP induction inhibitors; shares compounds with CHOP inh; CHO-CHOP promoter luciferase reporter, tunicamycin-induced, luminescence; inhibition, % at 10 µM; actives 45% (n = 2,100);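 active = mean of three repeat readings of reporter signal inhibition above a set limit, cut at about 70% in these data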
Hits are given with their value. Compounds with a hit are over-represented: about 13% of the library has one in this group of screens.

How did O=Nc1ccc(O)c2ncccc12 do in these assays?
CHOP inh: 106.2; CHOP confirm: 108.3

How did Fc1ccccc1-c1nc(NCCCN2CCOCC2)c2ccccc2n1 do in these assays?
RAM network inh: inactive; CHOP inh: inactive; WT yeast gro inh: inactive; Lmaj promast: inactive

How did CC1=C(C(=O)Nc2ccc(C)cc2C)C(c2cccc(Cl)c2)n2nc(C(=O)OC(C)C)nc2N1 (stereo unspecified) do in these assays?
RAM network inh: inactive; CHOP inh: 105.7; WT yeast gro inh: inactive; Lmaj promast: inactive; CHOP confirm: 117.5

How did C/C(=N/NC(=S)Nc1cccc(C)c1)c1cccc([N+](=O)[O-])c1 do in these assays?
RAM network inh: inactive; CHOP inh: inactive; WT yeast gro inh: inactive; Lmaj promast: inactive

How did COC(=O)CCC(=O)NNC(=O)c1cccc(Br)c1 do in these assays?
RAM network inh: inactive; CHOP inh: inactive; WT yeast gro inh: inactive; Lmaj promast: inactive

How did O=c1cc(CN2CCN(c3ccccc3)CC2)nc2scc(-c3ccccc3)n12 do in these assays?
RAM network inh: inactive; CHOP inh: inactive; WT yeast gro inh: inactive; Lmaj promast: inactive

How did CCOc1cccc(CNc2ccc(O)cc2)c1OCc1ccc(Cl)cc1 do in these assays?
RAM network inh: inactive; CHOP inh: 109; WT yeast gro inh: inactive; Lmaj promast: 100; CHOP confirm: inactive

How did O=C(CCNc1cc(Cl)cc(Cl)c1)c1ccco1 do in these assays?
RAM network inh: inactive; CHOP inh: inactive; WT yeast gro inh: inactive; Lmaj promast: inactive

Results for O=C(c1cccs1)N(Cc1ccco1)c1nc(-c2ccc(F)cc2)cs1 ?
RAM network inh: inactive; CHOP inh: inactive; WT yeast gro inh: inactive; Lmaj promast: inactive

How did CCOC(=O)c1cnc(-n2nc(C)cc2C)nc1NNc1ncc(-c2ccccc2)cn1 do in these assays?
CHOP inh: inactive

How did CC1=CC(C)(C)N(C(=O)c2ccc(F)cc2)c2cc3c(cc21)OCO3 do in these assays?
RAM network inh: inactive; CHOP inh: 98.0; WT yeast gro inh: 71.2; Lmaj promast: inactive; CHOP confirm: 71.1

How did Cc1ccc(-c2nnc(-c3ccc(NC(=O)Cc4cccs4)cc3)o2)cc1 do in these assays?
RAM network inh: inactive; CHOP inh: 105.3; WT yeast gro inh: inactive; Lmaj promast: inactive; CHOP confirm: 102.2

Results for Cc1sc2nc(CN3CCCCC3)nc(Cl)c2c1C ?
RAM network inh: inactive; CHOP inh: inactive; WT yeast gro inh: inactive; Lmaj promast: inactive

Results for Cc1ccc(-c2nc(N)sc2-c2ccc(C)cc2)cc1 ?
RAM network inh: inactive; CHOP inh: 96.9; WT yeast gro inh: 79.5; Lmaj promast: inactive; CHOP confirm: 114.5

How did CCCC(=O)Nc1cccc(-c2nc3cc(C)c(C)cc3o2)c1 do in these assays?
RAM network inh: inactive; CHOP inh: 105.2; WT yeast gro inh: inactive; Lmaj promast: inactive; CHOP confirm: inactive

What do the screens show for `Cc1nc(N2CCN(c3ccccc3)CC2)[nH]c(=O)c1Cc1cccc2ccccc12`?
RAM network inh: inactive; CHOP inh: 97.2; WT yeast gro inh: inactive; Lmaj promast: inactive; CHOP confirm: inactive

What do the screens show for `O=C1/C(=C/c2ccncc2)SC(=S)N1C1CCS(=O)(=O)C1` (stereo unspecified)?
RAM network inh: inactive; CHOP inh: 104; WT yeast gro inh: inactive; Lmaj promast: 100; CHOP confirm: 103

What do the screens show for `CC(C)C(c1nnnn1C1CCCCC1)N1CCc2ccccc21` (stereo unspecified)?
RAM network inh: inactive; CHOP inh: inactive; WT yeast gro inh: inactive; Lmaj promast: inactive

Results for Cc1cc(C=C2C(=O)CCCC2=O)c(C)n1-c1ccccc1 ?
RAM network inh: inactive; CHOP inh: inactive; WT yeast gro inh: inactive; Lmaj promast: inactive

How did O=C(O)CCCCCNS(=O)(=O)c1c(Cl)cccc1Cl do in these assays?
RAM network inh: inactive; CHOP inh: inactive; WT yeast gro inh: inactive; Lmaj promast: inactive

How did CCOC(=O)/C(C#N)=C/C1=C(N2CCCC2)CC(C)(CC)OC1 (stereo unspecified) do in these assays?
RAM network inh: inactive; CHOP inh: inactive; WT yeast gro inh: inactive; Lmaj promast: inactive

How did Cc1nc2ccccn2c1-c1ccnn1S(=O)(=O)c1ccc(F)cc1 do in these assays?
CHOP inh: inactive

Results for O=C(N/N=C1/CC2C=CCC12)c1ccco1 (stereo unspecified) ?
RAM network inh: inactive; CHOP inh: inactive; WT yeast gro inh: inactive; Lmaj promast: inactive

How did CC(C)(C)c1nc2c(C#N)c(-c3ccc(Cl)cc3)ccn2n1 do in these assays?
RAM network inh: inactive; CHOP inh: 100.9; WT yeast gro inh: inactive; Lmaj promast: inactive; CHOP confirm: inactive

How did COc1ccc2c(CC(=O)NCCN3C(=O)S/C(=C\c4cccnc4)C3=O)coc2c1 do in these assays?
RAM network inh: inactive; CHOP inh: inactive; WT yeast gro inh: inactive; Lmaj promast: inactive

How did O=S(=O)(N/N=C/c1ccc(Cl)cc1)c1ccc(Cc2ncc(C(F)(F)F)cc2Cl)s1 do in these assays?
RAM network inh: inactive; CHOP inh: 100; WT yeast gro inh: inactive; Lmaj promast: inactive; CHOP confirm: 91

Results for COc1ccc2[nH]c(=O)c(CN(C(=O)c3ccco3)C(C)C)cc2c1 ?
CHOP inh: inactive

Results for O=C(Cc1cccc2ccccc12)NC(NC(=S)Nc1ccccc1Cl)C(Cl)(Cl)Cl (stereo unspecified) ?
RAM network inh: inactive; CHOP inh: 104; WT yeast gro inh: inactive; Lmaj promast: inactive; CHOP confirm: inactive

What do the screens show for `COCC(C)n1c(SCc2nc3ccccc3c(=O)[nH]2)nc2ccccc2c1=O` (stereo unspecified)?
RAM network inh: inactive; CHOP inh: inactive; WT yeast gro inh: inactive; Lmaj promast: inactive

How did CCc1c(C)nc2ncnn2c1N1CCC(C(=O)Nc2cccc(C(C)=O)c2)CC1 do in these assays?
RAM network inh: inactive; CHOP inh: inactive; WT yeast gro inh: inactive; Lmaj promast: inactive

What do the screens show for `Cc1cccc(/C=N\NC(=O)c2ccc(Cl)cc2)c1O`?
RAM network inh: inactive; CHOP inh: 98.0; WT yeast gro inh: inactive; Lmaj promast: 72.4; CHOP confirm: inactive

How did CC(C)CN1CCNC(=O)C1CC(=O)NCc1cnn(-c2cccc(F)c2)c1 (stereo unspecified) do in these assays?
RAM network inh: inactive; CHOP inh: inactive; WT yeast gro inh: inactive; Lmaj promast: inactive

How did Cc1ccc(NC(=O)CCSc2nnc(-c3ccco3)o2)cc1 do in these assays?
RAM network inh: inactive; CHOP inh: inactive; WT yeast gro inh: inactive; Lmaj promast: inactive

What do the screens show for `CCCCNC(=O)c1ccc2c(OCC)n(CCCC)nc2c1`?
RAM network inh: inactive; CHOP inh: inactive; WT yeast gro inh: inactive; Lmaj promast: inactive

Results for CCCc1nn(-c2ccccc2)c2c1C(c1cccs1)C(C#N)=C(N)O2 (stereo unspecified) ?
RAM network inh: inactive; CHOP inh: 107.7; WT yeast gro inh: inactive; Lmaj promast: inactive; CHOP confirm: inactive

What do the screens show for `Cc1ccc(C(=O)NCC(=O)OCC(=O)Nc2ncc(C(F)(F)F)cc2Cl)cc1`?
RAM network inh: inactive; CHOP inh: inactive; WT yeast gro inh: inactive; Lmaj promast: inactive

Results for O=C(c1ccc(Cl)cc1)c1c[nH]c(C(=O)NNc2cccc(Cl)n2)c1 ?
RAM network inh: inactive; CHOP inh: 99.7; WT yeast gro inh: inactive; Lmaj promast: inactive; CHOP confirm: 95.6
